An excerpt weighted towards active compounds, which were near 9.3% of everything screened.
Rab9 prom act = qHTS Assay for Rab9 Promoter Activators; Huh7 Rab9 promoter-luciferase reporter, luminescence, 24 h; Potency, µM (top dose mostly 9.22 µM), for the others: at the highest dose activation, negative = inhibition, usual class: activators; hit rate 2.8% among 320,000; AID 485297, 2010; also: % of control where 0% means no effect; nearly all actives have a fitted effect of over 60% in size
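Promoter activation is measured as luciferase luminescence in Huh7 cells stably transfected with a Rab9 promoter–luciferase construct, following 24 h compound exposure at 37 °C and 10 min reagent incubation at ambient temperature.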
SMN2 splice enh = qHTS Assay for Enhancers of SMN2 Splice Variant Expression. HEK293 SMN2-luciferase splicing reporter, luminescence, 30-36 h. Potency, µM (highest dose often 46.1 µM), without a hit: at the highest dose activity change, positive = activation, usual class: activators. hit rate 2.8% among 210,000. AID 1458, 2008; also: % of control where 0% means no effect; nearly all actives have a fitted effect of over 55% in size
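HEK293 cells carry an SMN2 […]–luciferase reporter in which exon 7 inclusion puts luciferase in frame. Cells were plated 10-12 h before compound addition, then incubated 30-36 h at 37C. ONE-Glo luminescence was read; sodium butyrate at 4.5 mM final served as control.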
ELG1 genotox = qHTS screen for small molecules that induce genotoxicity in human embryonic kidney (HEK293T) cells expressing luciferase-tagged ELG1 | Potency, µM (titrated, usually from 46 µM), without a hit: at the highest dose activity change, positive = activation, hits mostly activators | hit rate 1.3% among 330,000 | HEK293T ELG1-luciferase reporter, luminescence, 16 h; also: % of control where 0% means no effect; nearly all actives have a fitted effect of over 60% in size
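Cells (2,000/well) expressing the ELG1-luciferase fusion are dosed by pin tool and kept 16 hr at 37 °C, 5% CO2. Signal comes from ONE-Glo luciferase reagent after 30 min at room temperature.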
NPC1 prom act = qHTS Assay for NPC1 Promoter Activators. Huh7 NPC1 promoter luciferase reporter, 24 h. Potency, µM (highest dose often 9.22 µM), inactives show at the top dose activation, hits mostly activators. hit rate 2.4% among 320,000. AID 485313, 2010; also: % of control where 0% means no effect; nearly all actives have a fitted effect of over 60% in size
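Quantitative HTS used a cell-based reporter: Huh7 cells stably bearing the NPC1 promoter upstream of luciferase were treated with compounds for 24 h, and promoter activation was read as luminescence.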
ELG1 DNA repair = qHTS screen for small molecules that inhibit ELG1-dependent DNA repair in human embryonic kidney (HEK293T) cells expressing luciferase-tagged ELG1 | HEK293T ELG1-luciferase reporter, luminescence, 16 h; DNA damage induced by 5-fluorouridine | hit rate 2.3% among 330,000 | Potency, µM (titrated, usually from 46.1 µM), without a hit: at the highest dose activity change, negative = inhibition, actives largely listed as inhibitors | AID 504467, 2011; also: % is scaled to controls: 0 for no effect and ±100 for the full control effect; nearly all actives have a fitted effect of over 55% in size
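In this reporter screen, reduction of luminescence relative to DMSO vehicle indicated activity. Compounds and 5-fluorouridine were added together to 2,000 cells per well, incubated for 16 hr at 37 °C, then developed with ONE-Glo.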
FLuc counter = qHTS profiling assay for firefly luciferase inhibitor/activator using purifed enzyme and Km concentrations of substrates (counterscreen for miR-21 project). Luciferin 4-monooxygenase (Photinus pyralis), P08659. purified FLuc, Km substrates, luminescence inhibition. Potency, µM (series often up to 57.5 µM), inactives show at the top dose activity change, negative = inhibition, actives largely listed as inhibitors. hit rate 6.9% among 360,000. AID 588342, 2011;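 also: plate controls were vehicle for no effect and reference inhibitor for full effect; nearly all actives have a fitted effect of over 55% in size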
Target sequence (P08659 whole entry, looked up): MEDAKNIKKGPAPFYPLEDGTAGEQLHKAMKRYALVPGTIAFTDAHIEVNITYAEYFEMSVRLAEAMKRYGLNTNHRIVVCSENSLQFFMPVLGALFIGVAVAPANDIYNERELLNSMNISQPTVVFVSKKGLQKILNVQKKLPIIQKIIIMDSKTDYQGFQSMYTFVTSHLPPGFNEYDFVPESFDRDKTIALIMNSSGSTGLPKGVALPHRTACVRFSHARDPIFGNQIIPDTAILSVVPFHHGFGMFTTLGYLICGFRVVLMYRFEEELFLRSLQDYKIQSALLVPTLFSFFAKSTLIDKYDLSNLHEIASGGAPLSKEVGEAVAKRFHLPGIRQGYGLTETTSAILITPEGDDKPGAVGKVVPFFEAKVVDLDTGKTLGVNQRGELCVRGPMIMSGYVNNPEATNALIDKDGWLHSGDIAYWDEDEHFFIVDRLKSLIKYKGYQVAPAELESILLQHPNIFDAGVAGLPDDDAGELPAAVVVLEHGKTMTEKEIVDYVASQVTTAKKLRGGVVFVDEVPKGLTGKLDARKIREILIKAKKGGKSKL
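Biochemical qHTS of compounds, final roughly 60 µM downward over six points, against 10 nM purified firefly luciferase using Km concentrations of substrates (10 uM D-luciferin, 10 uM ATP) in Tris acetate pH 7.5 buffer; luminescence output.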
* = called active by the depositor; ? = inconclusive; . = not tested or not shown; [ ] = remark or other dose. Calls follow the shape of the dose curve; as a rule, active = well fitted curve in the direction sought with a large enough effect; inconclusive = small, poorly fitted or top-dose-only effect, or another doubt; inactive = no such curve, though single readings can be large; an effect the other way counts as inactive or inconclusive. Potency is read from the fitted curve at half-maximal effect.

SMILES	Rab9 prom act	SMN2 splice enh	ELG1 genotox	NPC1 prom act	ELG1 DNA repair	FLuc counter
COC(=O)N1[C@H](C)C=C[C@]1(Cc1ccccc1)C(=O)NCc1ccc(N(C)C)cc1	.	12.6µM*	.	.	.	.
O=C(NC(=S)Nc1cccnc1Cl)c1ccc(Cl)cc1	?	.	?	?	?	16.9µM*
O=C(OC1CCN(c2ncc(C(F)(F)F)cc2Cl)CC1)c1ccc(Cl)cc1	0.6%	4.2%	-0.4%	-3.0%	4.1%	-1.0%
Cc1ccc(-n2nc3ccc(NC(=O)c4oc5ccc(C)cc5c4C)cc3n2)cc1	.	13.8%	.	.	.	-13.8%
O=C1C2C=CC=CC2=NC(=S)N1CCN1CCC(=C(c2ccc(F)cc2)c2ccc(F)cc2)CC1 (configuration not stated)	-5.1%[46.1 µM]	-23.2%	.	-7.2%[46.1 µM]	.	.
Cc1occc1C(=O)NNC(=S)Nc1ccccc1C(F)(F)F	2.82µM*	?	4.0%	?	?	-17.5%
CCOc1cccc(C(=O)Nc2ccncc2)c1	-14.0%	-10.6%	-5.5%	-3.9%	?	-14.0%
CCc1ccc(C(=O)Nn2cnc3ccccc3c2=O)cc1	2.24µM*	.	?	2.51µM*	?	8.49µM*
COc1ccc(/C=N/NC(=O)c2ccc(COc3ccccc3Cl)o2)c(OC)c1C	-7.4%	-7.8%	14.1%	-5.9%	-12.1%	2.5%
COc1ccc(C(=O)c2ccc(OC)c(OC)c2)cc1OC	-6.8%	-13.1%	-0.1%	-1.9%	18.3%	3.1%
Cc1cc(NC(=O)c2cccs2)ncc1NC(=O)c1cccc(F)c1	3.16µM*	?	?	27.4%	?	19µM*
COCCCn1cnc2c(c1=O)c1nc3ccccc3nc1n2-c1ccccc1	1.8%	-6.7%	-1.2%	1.2%	0.0%	2.4%
Cc1cc(C)n2nc(CC(=O)NNC(=O)c3ccccc3Cl)nc2n1	-0.4%	.	-0.3%	0.5%	17.3%	2.1%
Cc1nc(-c2ccccc2Cl)sc1C(=O)/C=C/N(C)C	1.78µM*	?	?	3.16µM*	?	16.9µM*
CCOc1cccc(-c2c(C(=O)N/N=C(\C)c3cccs3)nnn2-c2nonc2N)c1	11.5%	.	-6.2%	-8.8%	16.4µM*	-0.7%
Cc1nc(-c2cccc(NC(=O)c3ccc(Br)o3)c2)cs1	-2.1%	.	-11.5%	12.4%	10.5%	?
CCCn1nc2cc(C(=O)NC3CCCc4ccccc43)ccc2c1OCC (configuration not stated)	-0.1%	-13.4%	-6.9%	-0.3%	-16.8%	-2.3%
CCCN1Cc2cccc(C(=O)Nc3ccc(CC)cc3)c2C1=O	0.5%	3.5%	-0.5%	0.2%	?	2.69µM*
CCN(CC(=O)NCc1ccc(F)cc1)C(=O)c1ccc(COc2ccccc2)cc1	?	.	-0.6%	?	?	16.9µM*
COc1ccc(N=Cc2ccc[nH]2)cc1	-3.5%	6.0%	17.8%	1.7%	9.3%	9.53µM*
O=C1O/C(=C\c2ccccc2)c2ccccc21	-3.4%	-5.1%	0.7%	-3.5%	12.1%	12µM*
COc1cccc(CN2CC(C(=O)NCC3CCOCC3)CCC2=O)c1 (configuration not stated)	2.1%	.	2.6%	2.6%	4.0%	-1.0%
Clc1cccc(-n2ncc3c(NC4CCCCCC4)ncnc32)c1	.	.	.	.	.	6.01µM*
Cn1c(/C=N/NC(=O)c2ccccc2)nc2ccccc21	12.1%	-17.1%	2.6%	11.5%	4.4%	-13.9%
Cc1cc(C(=O)CSc2nc3ccc(Cl)cc3[nH]2)c(C)n1CC1CCCO1 (configuration not stated)	-4.1%	-82.1%	-7.8%	-2.0%	23.1µM*	?
COC(=O)c1cccc(NC2=NS(=O)(=O)c3ccccc32)c1	.	.	.	.	.	-4.7%
Cc1occc1C(=O)N/N=C/C=C/c1ccccc1	3.55µM*	12.6µM*	?	3.55µM*	?	?
CC1CCN(c2ccc(-c3nc(-c4ccccc4)no3)cc2[N+](=O)[O-])CC1	.	.	.	.	.	-6.3%
Cc1ccc(-c2csc(NC(=O)C3=NN(c4ccccc4)C(=O)CC3)n2)cc1	-28.5%	-52.0%	-12.7%	-7.1%	13µM*	8.49µM*

Assay outcomes deposited in PubChem by National Center for Advancing Translational Sciences (NCATS).
